The term inhibition denotes the relative decrease from the control value, in per cent.

Screen size: about 330,000 compounds; about 1,700 (0.52%) were called active. The entries come from a sample that favours actives as a whole. Values without a mark were called inactive. No stated cut-off is given here; in the data, active means inhibition above about 50%; inactive means the rest.

This assay in a line: lowers stimulated NF-kB reporter luminescence – cell-based, uHTS, TCR NF-kB activation inhibitor project, primary screen (AID 435003). Conditions: Jurkat, PMA/ionomycin-induced NF-kB luciferase reporter, at 4 µM, hits give high values. (Reporter assays use an easily measured gene product as a stand-in for the process of interest.)
In the case of `CC1CC(C)CN(C(=O)CCNC(=O)Cn2cnc3ccccc3c2=O)C1` (stereo not drawn), the inhibition is -7.78%. With `Nc1cccnc1Sc1ccccc1`, the inhibition is 3.25%. For `CC(C)c1ccc(S(=O)(=O)N2CCN(C(=O)c3ccc(N4CCCC4)c([N+](=O)[O-])c3)CC2)cc1`, the inhibition is 7.91%.

Regarding `COc1cc(/C=C/C(=O)Nc2ccc(OC)c(S(=O)(=O)N3CCOCC3)c2)ccc1OCC#N`, the inhibition was 6.61%.

Turning to `Cc1ccccc1N1CCN(Cc2nc(Cc3ccccc3F)no2)CC1`, the inhibition was 5.46%. Next, `COc1ccc(Nc2cc(C)nc(-n3nc(C)cc3C)n2)cc1`: 68.7% (active). The value for `O=C(CSc1ncnc2c1oc1ccccc12)NC1CCCC1` was -16.7%; that for `CC(=O)c1ccc(N2CCN(C(=O)C3CCN(S(=O)(=O)c4ccc5c(c4)CC(C)N5C(=O)C4CC4)CC3)CC2)cc1` (stereo not drawn) was -3.75%; that for `O=C(NCc1ccccc1)C(=O)NCC1OCCN1S(=O)(=O)c1ccc(Br)cc1` (stereo not drawn) was 13.9%. As for `Cc1ccc2[nH]c(=O)c(CC(=O)O)c(-c3ccccc3)c2c1`, the inhibition was -0.374%.

Turning to `O=C(NCc1ccc2c(c1)OCO2)c1cc(F)c(F)cc1Cl`, the inhibition was -12%.

As to `Cc1cc(C(=O)OCC(=O)NCc2ccco2)c(C)n1-c1ccccc1`, the inhibition was 54.7% (active). Turning to `C/C=C(\C)C(=O)N1CC2(CC(c3cccc(NC(=O)CCCCC)c3)=NO2)C[C@@H]1C(N)=O` (stereo partly drawn), the inhibition was 2.26%. The value for `COc1ccccc1NC1=NC(c2ccc(Cl)cc2)N=C(N)N1` (stereo not drawn) was 60.9% (active).

Take `N/C(=N\OC(=O)c1ccc2c(c1)OCO2)c1ccc(Br)cc1`: the inhibition is -102%. On to `CC(C)(C)NS(=O)(=O)CC12CCC(CC1=O)C2(C)C` (stereo not drawn), for which the inhibition is -14%. The value for `O=C(NCCC1CCCCN1S(=O)(=O)c1cccs1)C(=O)Nc1ccc(F)cc1F` (stereo not drawn) was 57.9% (active); that for `COc1ccc(CNS(=O)(=O)c2ccc(-c3cnc(C4CC4)o3)cc2)cc1` was 18.4%. Next, `CCCOc1ccc(C2NC(=O)NC(c3ccccc3)=C2C(C)=O)cc1OCC` (stereo not drawn): 2.86%; `COc1ccc(-n2nnc3c(=O)n(CC(=O)OCc4ccccc4)cnc32)cc1`: -2.47%; `Oc1ccccc1CN1CCN(C(c2ccccc2)c2ccccc2)CC1`: -10.4%. The value for `O=C(Nc1ccccc1Cl)/C(Cl)=C(\Cl)S(=O)c1ccccc1` (stereo not drawn) was 100% (active); that for `Cc1c(C)c(C)c(S(=O)(=O)N2CCC3(CC2)OCCO3)c(C)c1C` was -2.3%; that for `CCC(C)NC(=O)C1c2ccccc2C(=O)N1Cc1ccccc1` (stereo not drawn) was -0.632%.

As for `COc1ccccc1C1C2=C(COC2=O)Nc2cc3c(cc21)OCO3` (stereo not drawn), the inhibition was 70.3% (active). Consider `COc1ccc(NC(=O)C(CC(C)C)NS(=O)(=O)c2ccc3c(c2)CCN3C(C)=O)cc1OC` (stereo not drawn), for which the inhibition was -14%. Take `Cc1cccc(NC(=O)c2cc(S(=O)(=O)N3CCC4(CC3)OCCO4)ccc2F)c1`: the inhibition is 4.99%. Regarding `CCOC(=O)c1cc(-c2ccc(F)cc2)n(CC(=O)NCc2ccccn2)c1C`, the inhibition was -17.7%.

Values taken from PubChem BioAssay AID435003 (Sanford-Burnham Center for Chemical Genomics, 2010).
